Assay results taken from PubChem BioAssay (NCI).
About 83,000 compounds went through this panel and 20% of them were active in at least one assay; those are over-represented in the sample as a whole.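 Single-concentration screen, 48 h exposure, 96-well plates. Endpoint: percent growth. Below 10 = active.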 Values without a mark were called inactive. Active and inactive are the calls of the source.

Each compound was assayed on MALME-3M melanoma (assay: NCI-60 one-dose screen, 48 h (100 = growth as untreated, 0 = no growth, -100 = all killed)). Details: 10 µM unless noted.

Going from Oc1c(I)cc(-c2nc3ccccc3s2)cc1CN(Cc1ccccn1)Cc1ccccn1 to O=C1/C(=C/c2ccc(C(F)(F)F)cc2)COc2ccc(O)c(O)c21, the growth rises from 11.5% to 23.6%.

For Cc1ncc(C(=O)Nc2ccc(CN3CCN(C)CC3)c(C(F)(F)F)c2)cc1C#Cc1cnc(N)c2ccncc12, the growth was -72.9% (active).
With O=C1N[C@@H]2[C@@H](O)[C@@H](O)[C@H](O)C[C@H]2c2cc3c(c(O)c21)OCCO3 the growth was -23.8% (active).

What follows are compounds tested on MDA-MB-231 breast in the same assay as above. Details: 10 µM unless noted.

First: CCCCCSB(SCCCCC)c1ccccc1
Second: CCN(CC)CCCNCc1cc(-c2ccccc2)nc2cc(Cl)ccc12
The growth of the first is higher: 105% for the first, 22.1% for the second.

Going from c1ccc(CNc2ccc3nc(CCC4CCCCC4)[nH]c3c2)cc1 to O=P(O)(O)OCC1OC(n2cnc3c(NCc4ccccc4)ncnc32)C(O)C1O (centres undefined), the growth falls from 77.7% to 10.6%.

Compared with S=c1ssnc1-c1cccs1, COc1ccc(Cc2cnc(NC(=O)c3sc4ccccc4c3Cl)s2)cc1 is lower in growth: 88.8% for the first, 41.9% for the second.

Going from O=C(/C=C/c1ccc(Br)cc1)c1ccc(-n2cc(CN3CCN(c4cc5c(cc4F)c(=O)c(C(=O)O)cn5C4CC4)CC3)nn2)cc1 to O=C(CCCCCCN1CC(=O)N2[C@@H](c3ccc(Cl)cc3)c3[nH]c4ccccc4c3C[C@H]2C1=O)NO, the growth falls from 80.1% to 50.9%.

First: N#C/C(=C\c1ccc(Cl)cc1Cl)C(=O)Nc1ncc(Cc2ccc(Cl)c(Cl)c2)s1
Second: O=C(CSc1nnc2sc(Nc3cccc(Cl)c3)nn12)c1ccc(F)cc1
The growth of the first is higher: 97.1% for the first, 79.7% for the second.

Going from N#Cc1c(-c2cccc([N+](=O)[O-])c2)cc(-c2ccc(Nc3nc(Nc4ccc(F)cc4)nc(Nc4ccc(F)cc4)n3)cc2)nc1N to COc1ccc(C2=Nc3c(N)ncnc3NC(c3cccc(Nc4ccnc5cc(C(F)(F)F)ccc45)c3)C2)cc1 (centres undefined), the growth falls from 91.9% to 46.3%.

First: CCCC(O)Cn1ncc(C(=O)OCC)c1NC(=O)NCc1cccc(F)c1 (centres undefined)
Second: C#CCn1cnc2c(Nc3cccc(NC(=O)CCl)c3)ncnc21
The growth of the first is higher: 103% for the first, 18.4% for the second.

Compared with COc1cc2c3c(c1O)-c1ccccc1[C@@H]1OC(=O)N(CC2)[C@H]31, COc1cc(C(=O)c2c(-c3ccccc3)oc3c(OC)cccc23)cc(OC)c1O is lower in growth: 93.1% for the first, 17% for the second.

First: C/C(=C(/c1ccc(Cl)cc1)c1ccc(OCCCN(C)C)cc1)c1ccc(Cl)cc1
Second: COc1cc(-c2nc3occn3c2-c2ccnc(NCCCNS(=O)(=O)c3ccccc3)n2)ccc1F
The growth of the first is higher: 99.2% for the first, 45.1% for the second.

Compared with Cc1cc(C(=O)Nc2cc(Nc3ncccc3-c3ncnc4nc[nH]c34)ccc2F)cc(C(F)(F)F)c1, Nc1c(C(=O)Nc2cccc3ncccc23)sc2nc3c(cc12)C(=O)CCC3 is higher in growth: 22.9% for the first, 58% for the second.

Compared with CCOC(=O)NN1CC(O)=C(c2nc(-c3ccc(Br)cc3)cs2)C1=N, Cn1cc(-c2nn3cc(-c4ccccc4)nc3s2)c2ccccc21 is lower in growth: 104% for the first, 67.3% for the second.

Compared with O=C1C(Cl)=C(NCCN2CCOCC2)C(=O)c2ncccc21, O=C1c2cc3c(cc2-c2c1c1ccc(Cl)cc1c(=O)n2C[C@H](O)CO)OCO3 is higher in growth: 18.6% for the first, 19.5% for the second.

Compared with C[C@H]1[C@H](C)CC[C@]2(C(=O)O)CC[C@]3(C)C(=CC[C@@H]4[C@@]5(C)C[C@@H](Cc6cn([C@@H]7O[C@H](CO)[C@@H](O)[C@H](O)[C@H]7O)nn6)[C@H](O)C(C)(C)[C@@H]5CC[C@]43C)[C@H]12, CCOC(=O)CSc1nc2sc3c(c2c(=O)n1-c1ccc([N+](=O)[O-])cc1)CCCCC3 is lower in growth: 102% for the first, 50.4% for the second.

First: COC(=O)c1ccc2c(c1)c1c(C)c3ccncc3c(C)c1n2C
Second: COc1cc2oc(-c3cccc(NC(=O)c4ccc5c(c4)OCO5)c3)cc(=O)c2c(OC)c1OC
The growth of the first is lower: 25.1% for the first, 64.3% for the second.

First: CCC/C(=N\NC(N)=O)C(OC)OC
Second: Oc1c(I)cc(-c2nc3ccccc3s2)cc1CN(Cc1ccccn1)Cc1ccccn1
The growth of the first is higher: 85.8% for the first, 34.9% for the second.

For CCCCCCCCn1ccc2cc(NC(=O)Cn3cc(CN4CCC(C)CC4)nn3)ccc21, the growth was 9.71% (active).
O=C(Nc1ccc(F)cc1)Nc1ccccc1CNc1nc(Nc2ccc(OCCN3CCCC3)cc2)ncc1Cl was tested, and the growth was -30.9% (active).
In the case of C=C1C(=O)O[C@H]2[C@H]1CC/C(CNC(=O)c1cc3ccccc3[nH]1)=C\CC[C@@]1(C)O[C@@H]21, the growth is reported as -46.6% (active).
COc1cc2nc(Nc3cccc(F)c3)nc(Nc3cc(C)[nH]n3)c2cc1OC was tested, and the growth was -98.6% [20 µM] (active).
CCSC1=CC(=O)c2ccccc2C1=O was tested, and the growth was 3.95% (active).
In the case of COC1=CC(c2ccc[nH]2)=N/C1=C\c1[nH]c(C)c(CC(=O)OCc2ccccc2)c1C, the growth is reported as -13.6% (active).
With C=C1C(=O)O[C@H]2[C@H]1CC/C(COC(=O)NCCCCCCCCNC(=O)OC/C1=C/CC[C@@]3(C)O[C@H]3[C@H]3OC(=O)C(=C)[C@@H]3CC1)=C\CC[C@@]1(C)O[C@@H]21 the growth was -79.1% (active).
In the case of Cc1ncc(C(=O)Nc2ccc(CN3CCN(C)CC3)c(C(F)(F)F)c2)cc1C#Cc1cnc(N)c2ccncc12, the growth is reported as -47.9% (active).
O=C1/C(=C/c2ccc(C(F)(F)F)cc2)COc2ccc(O)c(O)c21 was tested, and the growth was -10% (active).
For O=C1N[C@@H]2[C@@H](O)[C@@H](O)[C@H](O)C[C@H]2c2cc3c(c(O)c21)OCCO3, the growth was -24.1% (active).
